PubChem BioAssay AID623980 (National Center for Advancing Translational Sciences (NCATS), 2012)
Some of the results follow. Active and inactive are the calls of the source. Calls follow the shape of the dose curve; as a rule, active = well fitted curve in the direction sought with a large enough effect; inactive = no such curve, though single readings can be large or run the other way.

experiment: qHTS for Inhibitors of mutant isocitrate dehydrogenase 1 (IDH1): Cherrypicks Autofluorescence Interference; settings: Resorufin detection reagent fluorescence interference, cell-free; series mostly up to 51.2 µM
Text: Readout Interference Assay for Inhibitors of IDH1 R132H and WT IDH1 Malignant glioblastomas (WHO grade IV), including primary and secondary glioblastomas, are among the most lethal with a median survival of one year, and unfortunately they are also the most prevalent type of brain tumors. By and large the standard of care of gliomas remains the use of the oral alkylating agent temozolomide and radiotherapy following surgical tumor resection. There is an urgent unmet medical need for novel therapeutics for gliomas. IDH mutations occur in up to 70% of grade II-IV secondary glioblastomas, and IDH1 R132H is the most prevalent mutation. […] Wild-type (WT) IDH1 catalyzes the conversion of isocitrate to a-ketoglutarate with the concomitant reduction of NADP+ to NADPH. In contrast, IDH1 R132H catalyzes the conversion of -ketoglutarate to 2-hydroxyglutarate (2-HG) with the concomitant oxidation of NADPH to NADP+ [5]. Recently, a second significant advancement for the field was the finding that IDH is an oncogene, and that its metabolic product 2-HG may contribute to the pathogenesis of IDH-mutated cancers. […] Although this link to cancer is tantalizing, the direct evidence of how 2-HG drives pathogenesis of gliomas and AML remains a subject of further research. The goal of this detection interference assay is to identify whether the potential small-molecule inhibitors of IDH1 R132H or WT IDH1 confound the fluorescence readout by interfering with the detection reagent. Inhibition of the detection reagent would lead to a decrease in observed fluorescence of the product resorufin relative to the DMSO control. Compounds were screened as concentration-titration series that ranged from 76 uM to 0.15 uM. NIH Molecular Libraries Probe Production Network [MLPCN] NIH Chemical Genomics Center [NCGC] MLSCN Grant: R03 DA032129 PI Name: Dr. Lenny Dang
Detection reagent buffer was dispensed into black, solid 1536-well plates at 9 microL/well in 20 mM Tris buffer, pH 7.5, containing final concentrations of 10 mM MgCl2, 20 mM NaCl, 0.05% BSA, 2 mM beta-ME, 0.008 mM NADPH, 1 mM alpha-ketoglutarate, and 0.008 mM resorufin. Then, 23 nL of compounds or DMSO were delivered to each well using a pin tool. The fluorescence intensity was monitored on an Envision plate reader at 590 nm (Ex 540, Em 590, bodipy mirror, 10 flashes). The %Activity was determined from the corrected fluorescence values. Resorufin at 0x was included to normalize %Activity of identified inhibitors; 0x resorufin values corresponded to 100%Activity (full inhibition), while 1x resorufin values were used to normalize 0%Activity (no inhibition). Concentration-response curves were fitted to the signals arising from the resulting fluorescence. The concentration-response curves were then classified based on curve quality (r2), response magnitude and degree of measured activity, and compounds were subsequently categorized based on their curve class. […] Keywords: Isocitrate dehydrogenase, IDH1, IDH1 R132H, 2-HG, 2-hydroxyglutarate, AML, glioma, MLSMR, MLPCN, NIH Roadmap, qHTS, NCGC

Compound	outcome
CCCc1nc2c(c(=O)c3ccccc3n2C)c(=O)n1C1CCCCCC1	inactive
COc1ccc(Cl)cc1-n1c(=S)sc2c(=O)n(-c3ccc(F)cc3)c(SCC(=O)O)nc21	inactive
COc1ccc(C(C(=O)NC2CCCCC2)N(C(=O)c2snc(C(N)=O)c2N)c2ccccc2OC)cc1 (centres undefined)	inactive
CC(C)Nc1nc(N(c2ccccc2)c2ccccc2)nc(-n2ccnc2)n1	inactive
CCCOc1ccc(C2c3c(-c4ccccc4O)n[nH]c3C(=O)N2Cc2cccnc2)cc1 (centres undefined)	inactive
Cc1nc(C)c(C(=O)N(c2ccc(C)c(C)c2)C(C(=O)NCc2ccco2)c2ccccc2)s1 (centres undefined)	inactive
Cc1cccc(N(C(=O)Cc2cccs2)C(C(=O)NC2CCCC2)c2ccsc2)c1 (centres undefined)	inactive
CCCCOc1ccc(CN2C(=O)C(=O)c3cc(Br)cc(C)c32)cc1OC	inactive
CC(C)(C)c1ccc(S(=O)(=O)Nc2ccc(O)c(Sc3nc4ccccc4s3)c2)cc1	inactive
CCSc1nc2sc3c(c2c(=O)n1-c1ccc(C)cc1)CCN(C)C3	inactive
CCCNc1ncnc2c1c(-c1ccccc1)cn2-c1ccc(OCC)cc1	inactive
CCC(C)(C)NC(=O)C(c1cccn1C)N(Cc1ccc(C)cc1)C(=O)Cn1nnc2ccccc21 (centres undefined)	inactive
O=C(NC(Nc1nc2ccc([N+](=O)[O-])cc2s1)(C(F)(F)F)C(F)(F)F)c1ccccc1	inactive
COc1cc2c(-c3ccc4c(c3)OCO4)c(-c3ccsc3)oc(=O)c2cc1OC	inactive
Cc1nc(-c2ccc(Cl)cc2)sc1C(=O)CBr	inactive
COc1cc(/C=C2/C(=O)ON=C2C)ccc1OCc1ccccc1F	inactive
C(=N/Nc1cc(N2CCOCC2)nc(N2CCOCC2)n1)/c1ccccc1	inactive

Compound	outcome
Cc1ccc(Nc2nc(CSc3nnc(-c4ccncc4)n3-c3ccccc3C)cs2)cc1	inactive
N#CC1=C(N)C(C#N)(C#N)[C@H](c2ccsc2)[C@H]2COCC=C12	inactive
Cc1ccc2nc(N3C(=O)C(O)=C(C(=O)c4ccco4)C3c3cccc(O)c3)sc2c1 (centres undefined)	inactive
CC(C)N(C(=O)CSc1nc(COc2ccccc2)nc2ccccc12)C(C)C	inactive
COc1cc(/C=C2/SC(=S)N(Cc3ccccc3)C2=O)cc(OC)c1O	inactive
COc1ccc(C(CCN(Cc2ccc(OC)c(OC)c2)C(=O)CCl)c2ccccc2)cc1 (centres undefined)	inactive
CCCCC(=O)NC(c1ccc(OC)c(OC)c1)c1ccc2cccnc2c1O (centres undefined)	inactive
Cn1c(COc2ccc(Cl)cc2)nc2ccccc2c1=O	inactive
CCOC(=O)c1oc2c(CN3CCN(CCO)CC3)c(O)c(CC)cc2c(=O)c1-c1nc2ccccc2s1	inactive
COc1ccc(/C=C2/SC(=O)N(CCCCCC(=O)Nc3ccccc3C(=O)O)C2=S)cc1	inactive
COC(=O)c1ccc(-c2c(-c3ccccc3)ncc3cc(OC)c(OC)cc23)cc1	inactive
COC(=O)c1cccc(N(C(=O)c2ccco2)C(C(=O)NC2CCCC2)c2ccco2)c1 (centres undefined)	inactive
COc1ccc(/C=N/Nc2cc(N3CCOCC3)nc(C)n2)c(OC)c1	inactive
O=C1c2cccc3cccc(c23)C(=O)N1CCCCCc1n[nH]c(=S)o1	inactive
CCOC(=O)c1ccc(N2C(=O)c3n[nH]c(-c4ccco4)c3C2c2ccc(O)cc2)cc1 (centres undefined)	inactive
CCCc1[nH]nc2c1C(c1ccc(OC)c(Cn3nc(C)c(Br)c3C)c1)C(C#N)=C(N)O2 (centres undefined)	inactive
Cc1ccc(-c2nn(-c3ccccc3)cc2/C=C2\SC(=S)N(CCCCCC(=O)O)C2=O)o1	inactive
